GLP-1R inv ag: acts as inverse agonist at human GLP-1 receptor. 1.6% of 410,000 active. Potency, µM (titrated, usually from 38.3 µM), inactives show at the top dose activity change, negative = inhibition, most hits filed as inhibitors. HEK293 GLP-1R CRE-luciferase, luminescence, 24 h; GLP-1R form is constitutively active; also: potency is read from the fitted curve at half-maximal effect; % is scaled to controls: 0 for no effect and ±100 for the full control effect; nearly all actives have a fitted effect of over 55% in size
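Using stably transfected HEK293 (constitutively active GLP-1R, cAMP-luciferase reporter), compounds were incubated 24 hr and luciferase measured by luminescence.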
D3 ag: D3 dopamine receptor (human) agonism. P35462. D3R DiscoveRx beta-arrestin cells, luminescence, 90 min. max activation, %. 0.58% of 410,000 active. AID 652048; in the data active = max activation above about 30%; also: 0% is about no effect
Target sequence (P35462 whole entry, looked up): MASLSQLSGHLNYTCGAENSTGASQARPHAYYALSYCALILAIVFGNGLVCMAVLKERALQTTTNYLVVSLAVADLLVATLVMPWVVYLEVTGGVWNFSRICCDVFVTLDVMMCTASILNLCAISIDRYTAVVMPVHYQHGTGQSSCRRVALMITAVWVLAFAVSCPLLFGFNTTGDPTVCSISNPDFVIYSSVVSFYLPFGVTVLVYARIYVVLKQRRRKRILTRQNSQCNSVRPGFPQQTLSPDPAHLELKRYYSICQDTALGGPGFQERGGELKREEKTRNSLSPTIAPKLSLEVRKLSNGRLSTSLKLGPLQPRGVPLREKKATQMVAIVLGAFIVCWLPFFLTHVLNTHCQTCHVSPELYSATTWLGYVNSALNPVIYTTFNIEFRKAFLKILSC
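Agonist-mode cell screen: cells plated at 1500/well and incubated overnight at 37 °C, then exposed to library compounds for 90 min at 37 °C. Detection reagent was added for 30–60 min at room temperature, and luminescence was read.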
GLP1R ag: GLP-1 receptor (human) agonism; HEK293 GLP-1R CRE-luciferase, luminescence, 4-6 h; cells express a hypersensitive GLP-1R form; Potency, µM (top dose mostly 45.6 µM), inactives show at the highest dose activation, hits mostly activators; 0.007% of 380,000 active; also: potency is read from the fitted curve at half-maximal effect; % of control where 0% means no effect
D3 antag: D3 dopamine receptor (human) antagonism; P35462; D3R cells, DiscoveRx beta-arrestin luminescence, antagonist mode; hits give low values; max response, negative = inhibition, %; 2.5% of 360,000 active; AID 652054; in the data active = max response below about -50%; inconclusive = no clear call, values can overlap the other calls; also: % is scaled to controls: 0 for no effect and ±100 for the full control effect
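Cells expressing the human receptor were seeded at 1500 cells/well, incubated overnight at 37 degrees C in 5% CO2, then exposed to library compounds with dopamine controls for 90 minutes at 37 degrees C before luminescent detection.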
* = called active by the depositor; ? = inconclusive; nt = no result shown. A selection: hits, their analogues and other compounds. The true share with any hit is near 4.3%. Unless noted, calls follow the shape of the dose curve; as a rule, active = well fitted curve in the direction sought with a large enough effect; inconclusive = small, poorly fitted or top-dose-only effect, or another doubt; inactive = no such curve, though single readings can be large; an effect the other way counts as inactive or inconclusive.

SMILES	GLP-1R inv ag	D3 ag	GLP1R ag	D3 antag
COc1ccc(C(=O)Nc2nc3ccccc3[nH]2)cc1	?	-10	-5%	4
O=C(/C=C/c1ccccc1)NC(NC(=S)Nc1cccc(Cl)c1)C(Cl)(Cl)Cl (stereo not given)	?	-3	-17%	?
CC1CCc2nc3ncn(Cc4ccccc4C#N)c(=O)c3cc2C1 (stereo not given)	13%	5	nt	nt
Cn1c(/C=C/c2cccc([N+](=O)[O-])c2)nc2ccccc2c1=O	11%	2	-3%	4
Cn1c(C(=O)N2CCN(Cc3ccc4c(c3)OCO4)CC2)cc2sccc21	-7%	-32	1%	-96*
Cc1cc(F)ccc1NC(=O)CN1C(=O)CCc2cc(S(=O)(=O)N3CCOCC3)ccc21	17%	8	nt	nt
Cc1cccc(C(=O)N2CCN(Cc3ccc4c(c3)OCO4)CC2)c1	?	-12	1%	-80*
CCn1c(NC(=O)C2CCCCC2)nc2ccccc21	?	-3	-9%	0
O=c1[nH]nc(Cc2ccc(-c3cccc(Cl)c3)o2)c2ccccc12	3%	1	9%	-61*
COc1ccccc1N1CCN(CCCNC(=O)Cn2ncc3c([nH]c4ccccc43)c2=O)CC1	?	-22	0%	-108*
O=C(O)c1ccccc1-c1c2cc(Br)c(=O)c(Br)c-2oc2c(Br)c(O)c(Br)cc12	nt	nt	-7%	nt
Cc1ccc(NC(=O)COC(=O)c2ccc(NC(=O)CC#N)cc2)cc1S(=O)(=O)N1CCOCC1	5%	-25	13%	-53*
COc1ccc(Cl)cc1NC(=O)c1cc2ccc3ccc(C)[nH]c3c2n1	?	5	-4%	nt
CCc1ccc2[nH]c(=O)c(CN(CCN(C)C)C(=O)Nc3ccccc3OC)cc2c1	?	-1	11%	0
CCOC(=O)c1cc(-c2ccccc2C)nn1CC1CC(c2ccc(OC)cc2)=NO1 (stereo not given)	11µM*	23	26%	36
COc1cccc(-c2nnc(SCC(=O)Nc3cc(C)on3)o2)c1	-4%	-8	34%	-65*
CCOC(=O)c1cc(CC)sc1NC(=O)COc1ccccc1C	1%	2	nt	nt
CC1CN(c2cc3c(cc2F)c(=O)c(C(=O)O)cn3-c2ccc(F)cc2F)CCN1 (stereo not given)	nt	-8	-2%	nt
O=C(N/N=C/c1ccc([N+](=O)[O-])o1)c1cc2ccccc2o1	3%	-14	7%	-25
CCN1C(=O)c2cccc3c(S(=O)(=O)N4CCNCC4)ccc1c23	11%	20	-4%	-21
CCCCOc1ccc(C(=O)NCCS(=O)(=O)N2CCN(c3ccc(F)cc3)CC2)cc1	0%	1	nt	nt
Cc1cccc(NC(=O)C(=O)NCC(c2cccnc2)N2CCc3ccccc32)c1C (stereo not given)	?	4	nt	nt
Cc1ccc(N2CCN(c3nc4ccc(C)cc4n4nnnc34)CC2)c(C)c1	2%	7	nt	nt
CN1CCC(N(C)C(=O)/C(C#N)=C/c2ccccc2)CC1	8%	4	0%	-3
COc1ccc(S(=O)(=O)Cc2ccc(C(=O)NCCCN3CCc4ccccc4C3)o2)cc1	-22%	-16	18%	-92*
SMILES	GLP-1R inv ag	D3 ag	GLP1R ag	D3 antag
O=C1C=C(c2cc3ccccc3s2)CCC1	2.5µM*	1	-8%	-15
Cc1ccc(NC(=O)CN(C)C(=O)c2cccc(S(=O)(=O)N3CCc4ccccc43)c2)cc1	11µM*	0	-6%	-10
CCOc1ccc(NC(=O)c2nn(C)c3c2CS(=O)(=O)c2ccccc2-3)cc1	11%	2	nt	nt
Cc1cc(S(=O)(=O)Nc2cccc(C(=O)O)c2)c(C)c(S(=O)(=O)c2ccccc2)c1	-9%	5	nt	nt
O=C(NCCc1ccc(Cl)cc1)C(=O)c1c[nH]c2ccccc12	?	3	14%	5
O=C(C=Cc1ccccc1)CC(c1ccccc1)N1CCOCC1 (stereo not given)	?	-21	-7%	-72*
C=CCC[C@@H](Cc1ccc(F)cc1)C(=O)OC[C@H](Cc1c[nH]c2ccccc12)NC(=O)[C@@H](CC=C)CC(=O)N[C@H](CO)Cc1ccccc1	-36%	31*	-2%	42
COc1ccc(-c2nc3c4ccccc4n(CC(=O)N4CCN(c5ccccc5F)CC4)c(=O)n3n2)cc1	16%	-20	nt	nt
COc1ccccc1N1CCN(C(c2ccc(N(C)C)cc2)c2nnnn2CCc2ccccc2)CC1 (stereo not given)	0%	1	6%	-51*
CN1CCN(c2ccc(CNC(=O)c3cccc4c(-c5ccc(F)c(F)c5)coc34)cc2)CC1	?	-14	-15%	-83*
CCOc1ccc2nc(NC(=O)CS(=O)(=O)c3ccccc3)sc2c1	6%	32*	-3%	156
Cc1nn(C)c2c1c(-c1ccccc1)cc(=O)n2Cc1ccc(F)cc1	?	31*	nt	nt
CCC(C)NCCCOc1ccc(Cl)cc1C(C)(C)C (stereo not given)	-10%	-11	-13%	-69*
OCC1OC(n2ccc3c2ncn2ncnc32)C(O)C1O (stereo not given)	7.9µM*	-4	-7%	0
CC1CCC2C(=O)N(c3ccc(NC4CCN(Cc5ccccc5)CC4)c([N+](=O)[O-])c3)C(=O)C2C1 (stereo not given)	-21%	-22	-1%	-50*
COc1ccccc1CCC(=O)OCC(=O)c1c(N)n(CC(C)C)c(=O)n(C)c1=O	?	31*	-3%	7
Cc1cc(Cl)c(OCCCN2CCCCC2)c(Br)c1	?	-25	0%	-2
Cc1cccnc1C(NC(=O)C1CCN(CCOc2ccc(F)cc2)CC1)c1ccc(F)cc1 (stereo not given)	?	-15	-5%	-71*
CC(C)(C)OC(=O)N(Cc1ccccc1)Cc1ccccc1OCc1ccc(NC(=O)C2CCC2)cc1	2.8µM*	-29	-2%	0
COc1ccc(Oc2ccccc2/C=N/O)cc1	1µM*	2	2%	-1
Cc1ccccc1S(=O)(=O)N1[C@@H](c2ccc(Br)cc2)C(C(=O)O)=CC[C@H]1c1ccc(Cl)cc1	?	-27	-5%	-11
C[C@@H]1CN([C@@H](C)CO)C(=O)CCCn2nncc2CO[C@H]1CN(C)C(=O)Nc1ccc2c(c1)OCO2	0%	4	-8%	-1
CN(C)CCCNc1cc(-c2ccccc2)nc2cc(-c3cccc(F)c3)nn12	3.5µM*	-2	-3%	-11
CC1(C)Cc2c(cnn2-c2ccc(F)cc2)C(NC(=O)c2ccco2)C1 (stereo not given)	-16%	0	8%	-1
COc1cc(OC)cc(-c2nc3n(n2)C(c2ccccc2F)C(C(=O)Nc2cccnc2)=C(C)N3)c1 (stereo not given)	-25%	-6	nt	nt
O=C(NCCN1CCN(c2ccccc2)CC1)Nc1cccc(Cl)c1	2.5µM*	13	23%	?
CC1CCCC(C)N1C(=O)Cn1cc(/C=C2/C(=O)Nc3ccccc32)c2ccccc21 (stereo not given)	5.6µM*	-14	0%	?
